Assay outcomes: PubChem BioAssay, several laboratories
The list is not random: actives were taken first. Their share in the collection is about 3.6%.
esBAF inh: blocks esBAF chromatin remodeling in mouse ES cells; Bmi1-luciferase knock-in reporter, 24 h; 100% = twice the neutral-well signal; reporter increase, % at 12.5 µM; 350,000 tested, 2% active; in the data active = activation above about 40%;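 note: 0% = median of the plate's neutral control wells and 100% = double that signal; a rise in the Bmi1 reporter signal indicates esBAF inhibition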
APOBEC3A inh: human APOBEC3A DNA deaminase inhibition. P31941. recombinant A3A, FAM/TAMRA ssDNA deamination fluorescence. inhibition, % at 20 µM. 330,000 tested, 0.41% active. AID 493011;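 active = at least 40% inhibition at 20 µM here, with at most 30% in a related deaminase screen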;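 note: plate controls were A3A with DMSO for no effect and wells lacking A3A enzyme for full effect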
Target sequence (P31941 whole entry, looked up): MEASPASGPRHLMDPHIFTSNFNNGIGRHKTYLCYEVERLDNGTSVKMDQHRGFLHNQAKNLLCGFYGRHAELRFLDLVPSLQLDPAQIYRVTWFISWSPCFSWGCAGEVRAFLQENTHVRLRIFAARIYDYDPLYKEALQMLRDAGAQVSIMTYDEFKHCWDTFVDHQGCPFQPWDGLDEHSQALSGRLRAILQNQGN
PHOSPHO1 block: blocks human PHOSPHO1 phosphatase activity. Q8TCT1. recombinant PHOSPHO1, absorbance phosphatase assay. inhibition, % at 13.3 µM. 290,000 tested, 1.1% active; in the data active = inhibition above about 60%
MITF act: activators of MITF-driven TRPM1 promoter activity in SK-MEL-5 cells; AID 588334; 300,000 tested, 0.75% active; SK-MEL-5 TRPM1-promoter luciferase, 24 h; % of positive control, neutral wells = 0; activation, % at 12.5 µM;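 active = mean activation of at least 80% with every replicate also reaching 80%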;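 note: 0% = neutral control wells and 100% = parthenolide positive control wells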
Wnt bcat act: Wnt/beta-catenin pathway activation; activation, % at 9.35 µM; Wnt/beta-catenin reporter cell assay, activator, plate reader; 300,000 tested, 1.2% active; in the data active = activation above about 30%, passing the limit was not always enough;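 note: 0% = neutral control wells and 100% = positive control wells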
APOBEC3G inh: inhibitors of human APOBEC3G DNA deaminase. 330,000 tested, 0.28% active. Q9HC16. inhibition, % at 20 µM. AID 493012. recombinant A3G, ssDNA deamination FAM/TAMRA fluorescence;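 active = inhibition of at least 40% at 20 µM, with no more than 30% in the related APOBEC3A deaminase screen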;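 note: plate controls were DMSO wells with A3G for no effect and wells lacking A3G enzyme for full effect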
A3G conf: APOBEC3G (human) deaminase inhibition, confirmed; recombinant A3G ssDNA deaminase, UDG/FAM-TAMRA fluorescence; inhibition, % at 20 µM; 890 tested, 72% active; shares compounds with APOBEC3G inh;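 active = inhibition reaching a set limit in any replicate at 20 µM, the limit being 80% of the first screen's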
UDG A3G counter: inhibits E. coli UDG, flagging false APOBEC3G inhibitors. 710 tested, under 10 active. AID 504715. inhibition, % at 20 µM. UDG counterscreen, FAM/TAMRA oligo fluorescence. shares compounds with APOBEC3G inh;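 active = compounds giving 40% or more inhibition at 20 µM in any one of the three replicates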;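 note: plate controls were DMSO wells with UDG and oligo for no effect and DMSO wells lacking both for full effect; inhibitors lower the FAM signal released by uracil excision and alkaline cleavage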
Target sequence (P12295 whole entry, looked up): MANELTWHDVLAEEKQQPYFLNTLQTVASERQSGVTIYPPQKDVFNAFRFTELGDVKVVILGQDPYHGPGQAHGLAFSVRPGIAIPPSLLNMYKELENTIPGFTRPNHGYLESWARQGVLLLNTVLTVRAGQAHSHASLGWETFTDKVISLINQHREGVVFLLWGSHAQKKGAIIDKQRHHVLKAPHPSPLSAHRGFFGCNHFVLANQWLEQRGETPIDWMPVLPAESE
Starred values were filed as active, the others as inactive; ? = inconclusive; . = no result shown.

SMILES	esBAF inh	APOBEC3A inh	PHOSPHO1 block	MITF act	Wnt bcat act	APOBEC3G inh	A3G conf	UDG A3G counter
C[C@@H]1CN([C@@H](C)CO)C(=O)c2cc(NS(=O)(=O)c3ccc(Cl)cc3)ccc2O[C@@H]1CN(C)CC1CC1	-4	.	.	.	.	.	.	.
CCn1c(-c2cc3c(C(F)(F)F)nn(C)c3s2)n[nH]c1=S	-1	-8	37	-3	-6	41*	63*	-2
CN1CCCC1CCNc1ccc2oc3ccccc3c(=O)c2c1 (stereo not drawn)	.	-3	10	.	3	-5	.	.
CCN(CC)c1ccc(NC(=O)c2ccc(=O)[nH]c2)cc1S(=O)(=O)Nc1ccccc1OC	.	-1	17	3	-1	56*	38*	-3
Cc1nn(-c2ccccc2)c(C)c1/C=N/n1c(-c2ccncc2)n[nH]c1=S	.	-4	18	31	-6	42*	77*	1
O=C(CCNC(=O)C1CCN(S(=O)(=O)c2ccc(F)cc2)CC1)NCCc1cccc(F)c1	-2	-3	15	-2	-2	-3	.	.
Cc1ccc(-c2ccc3c(c2)O[C@@H](CN(C)Cc2ccncc2)[C@@H](C)CN([C@H](C)CO)S3(=O)=O)cc1	-7	.	.	.	.	.	.	.
CCSC1=NC2(CCCCC2)Nc2sc3c(c21)CCCC3	9	1	95*	-7	-1	59*	39*	.
CO[C@@H]1CC[C@H]2CCN(C)C(=O)[C@H](C)[C@H](OC)CN(C)C(=O)c3cc(C#N)ccc3OC[C@@H]1O2	0	.	.	.	.	.	.	.
C[C@H]1CN([C@@H](C)CO)S(=O)(=O)c2ccc(-c3cccc(F)c3)cc2O[C@H]1CN(C)S(=O)(=O)c1ccccc1	-1	.	.	.	.	.	.	.
CC(=O)Oc1ccc(N2C(=O)C3C(C2=O)C2(C)C=CC3(C)O2)cc1 (stereo not drawn)	.	0	-10	.	.	47*	49*	.
CC(/C=N/n1c(-c2cc(C)[nH]n2)n[nH]c1=S)=C\c1ccco1	.	6	36	-4	2	61*	73*	2
O=[N+]([O-])c1ccc(Cl)c(/C=N/n2c(-c3ccncc3)n[nH]c2=S)c1	0	0	-83	-14	4	48*	57*	-6
Cc1ccc(C(=O)Nc2nc3ccccc3s2)s1	-6	4	2	52	.	-3	.	.
COc1cccc(C(=O)NCC(=O)N/N=C/c2c(C)[nH]c3ccccc23)c1	3	5	-11	8	-2	44*	0	.
C[C@H]1CN([C@@H](C)CO)S(=O)(=O)c2ccc(C#Cc3ccccc3F)cc2O[C@H]1CN(C)C(=O)c1ccc2c(c1)OCO2	19	.	.	.	.	.	.	.
N#C[C@H]1[C@H](c2ccc(-c3cccc(F)c3)cc2)[C@H](CO)N1c1nc(-c2ccccc2)cs1	-1	.	.	.	.	.	.	.
O=C(CNS(=O)(=O)c1cccc(Cl)c1)Nc1ccc(-c2nc3ccccc3s2)cc1	.	-4	-9	51	?	-9	.	.
C[C@@H]1CCCCO[C@@H](CN(C)C(=O)Nc2ccccc2)[C@H](C)CN([C@@H](C)CO)C(=O)c2cc(NC(=O)C3CCCCC3)ccc2O1	2	.	.	.	.	.	.	.
COc1ccccc1/C=C/C=N/n1c(-c2ccccn2)n[nH]c1=S	56*	-4	16	?	24	45*	88*	-4
CCn1c(CSCc2ccccc2)n[nH]c1=S	-2	-3	-84	-9	0	41*	85*	-1
Cn1nnnc1SCc1ccc(C(=O)Nc2ccccc2F)cc1	36	-1	56	48	.	-5	.	.
Cn1cccc1/C=N/n1c(-c2ccccc2)n[nH]c1=S	-6	-3	45	3	.	43*	81*	-3
Clc1ccc(Cl)c(-c2nn3c(COc4ccccc4)nnc3s2)c1	5	7	52	-13	14	46*	51*	3
O=S(=O)(c1ccc(S(=O)(=O)N2CCCC2)cc1)N1CCCCC1	.	-1	31	.	.	-10	.	.
Cc1ccccc1-n1sc2cc(F)ccc2c1=O	16	13	42	-3	4	75*	81*	-3
